# Key:
# Assay in all cases: DAPPL (digital affinity profiling via proximity ligation, sequencing); 10 mM Tris-HCl pH 7.5, 50 mM NaCl, 1 mM DTT, 4% glycerol, room temperature, 30 min; GST-TFs on glutathione beads, 16-mer random dsDNA library, 0.1% formaldehyde crosslink after washing; high values mean tight binding
# Details in all cases: protein: recombinant; tags: N-terminal GST; dsDNA, one strand shown
# FLI1 = molecular target: T1, FLI1 (Homo sapiens, UniProt Q01543 1-452)
# T1 sequence: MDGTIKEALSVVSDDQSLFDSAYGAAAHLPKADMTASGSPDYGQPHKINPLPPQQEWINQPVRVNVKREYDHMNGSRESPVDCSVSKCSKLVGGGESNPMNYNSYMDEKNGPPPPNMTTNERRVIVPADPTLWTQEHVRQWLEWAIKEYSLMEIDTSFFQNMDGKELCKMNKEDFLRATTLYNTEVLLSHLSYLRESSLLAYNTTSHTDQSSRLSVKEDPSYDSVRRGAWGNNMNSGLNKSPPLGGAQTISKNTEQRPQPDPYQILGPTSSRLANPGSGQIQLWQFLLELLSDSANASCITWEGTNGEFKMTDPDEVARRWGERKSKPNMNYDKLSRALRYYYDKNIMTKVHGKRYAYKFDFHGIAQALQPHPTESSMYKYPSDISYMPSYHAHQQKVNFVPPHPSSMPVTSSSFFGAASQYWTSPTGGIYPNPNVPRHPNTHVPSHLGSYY
# How it was run: (§1)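 Human transcription factors fused to GST were expressed in yeast, captured on glutathione beads, given DNA barcodes and pooled with a GST-only negative control. Pools were incubated with 200 nmole of a 16-mer random double-stranded DNA library in Tris/NaCl/DTT/glycerol buffer at room temperature for 30 min. They were then washed, crosslinked with 0.1% formaldehyde, proximity-ligated (BsaI/T4 ligase, 1 h, 37 °C), PCR-amplified and sequenced on an Illumina NextSeq500. Binding signal is each 6-mer's read frequency for a factor divided by its frequency for the GST control.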
# ELK1 = molecular target: T2, ELK1 (Homo sapiens, UniProt P19419 1-428)
# T2 sequence: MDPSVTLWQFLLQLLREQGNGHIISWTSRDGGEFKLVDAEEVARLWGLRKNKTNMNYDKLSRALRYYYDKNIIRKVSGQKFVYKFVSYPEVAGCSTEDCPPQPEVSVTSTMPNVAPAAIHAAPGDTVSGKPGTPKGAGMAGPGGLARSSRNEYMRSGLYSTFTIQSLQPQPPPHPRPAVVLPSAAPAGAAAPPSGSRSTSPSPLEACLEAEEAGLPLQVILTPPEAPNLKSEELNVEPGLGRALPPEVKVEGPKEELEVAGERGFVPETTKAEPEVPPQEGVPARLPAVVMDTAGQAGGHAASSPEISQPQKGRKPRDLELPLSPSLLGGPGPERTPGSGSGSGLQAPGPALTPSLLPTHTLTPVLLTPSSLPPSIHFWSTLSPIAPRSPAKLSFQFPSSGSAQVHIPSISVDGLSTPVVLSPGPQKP
# How it was run: as §1
# GABPA = molecular target: T3, GABPA (Homo sapiens, UniProt Q06546 1-454)
# T3 sequence: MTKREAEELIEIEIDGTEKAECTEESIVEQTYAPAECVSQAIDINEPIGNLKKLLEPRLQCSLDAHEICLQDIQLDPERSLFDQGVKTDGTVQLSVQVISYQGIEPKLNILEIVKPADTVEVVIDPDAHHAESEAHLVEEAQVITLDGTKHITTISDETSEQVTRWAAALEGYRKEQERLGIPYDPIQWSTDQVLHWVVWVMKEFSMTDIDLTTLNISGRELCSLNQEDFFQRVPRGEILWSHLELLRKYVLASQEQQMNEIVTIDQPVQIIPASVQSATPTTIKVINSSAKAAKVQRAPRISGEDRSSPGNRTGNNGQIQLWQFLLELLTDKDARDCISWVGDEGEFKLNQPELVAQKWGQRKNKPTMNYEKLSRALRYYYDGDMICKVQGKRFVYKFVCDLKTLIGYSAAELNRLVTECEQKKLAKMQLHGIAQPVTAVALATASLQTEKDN
# How it was run: as §1
# ERG = molecular target: T4, ERG (Homo sapiens, UniProt P11308 1-479)
# T4 sequence: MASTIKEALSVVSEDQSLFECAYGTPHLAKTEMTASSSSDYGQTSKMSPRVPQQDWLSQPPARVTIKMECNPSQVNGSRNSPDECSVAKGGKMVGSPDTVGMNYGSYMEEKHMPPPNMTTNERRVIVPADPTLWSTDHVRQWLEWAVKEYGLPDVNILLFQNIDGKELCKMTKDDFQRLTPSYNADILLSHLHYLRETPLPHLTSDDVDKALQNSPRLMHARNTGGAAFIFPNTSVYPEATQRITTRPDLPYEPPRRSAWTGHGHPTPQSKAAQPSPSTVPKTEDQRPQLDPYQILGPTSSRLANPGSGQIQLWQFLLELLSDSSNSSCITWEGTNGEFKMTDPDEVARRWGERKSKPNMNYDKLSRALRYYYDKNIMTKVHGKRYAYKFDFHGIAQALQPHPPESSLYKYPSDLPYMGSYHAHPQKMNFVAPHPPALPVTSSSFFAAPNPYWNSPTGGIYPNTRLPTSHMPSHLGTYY
# How it was run: as §1
# ELF1 = ELF1 (Homo sapiens, UniProt P32519 1-619)
# Chain of ELF1 (P32519 whole entry): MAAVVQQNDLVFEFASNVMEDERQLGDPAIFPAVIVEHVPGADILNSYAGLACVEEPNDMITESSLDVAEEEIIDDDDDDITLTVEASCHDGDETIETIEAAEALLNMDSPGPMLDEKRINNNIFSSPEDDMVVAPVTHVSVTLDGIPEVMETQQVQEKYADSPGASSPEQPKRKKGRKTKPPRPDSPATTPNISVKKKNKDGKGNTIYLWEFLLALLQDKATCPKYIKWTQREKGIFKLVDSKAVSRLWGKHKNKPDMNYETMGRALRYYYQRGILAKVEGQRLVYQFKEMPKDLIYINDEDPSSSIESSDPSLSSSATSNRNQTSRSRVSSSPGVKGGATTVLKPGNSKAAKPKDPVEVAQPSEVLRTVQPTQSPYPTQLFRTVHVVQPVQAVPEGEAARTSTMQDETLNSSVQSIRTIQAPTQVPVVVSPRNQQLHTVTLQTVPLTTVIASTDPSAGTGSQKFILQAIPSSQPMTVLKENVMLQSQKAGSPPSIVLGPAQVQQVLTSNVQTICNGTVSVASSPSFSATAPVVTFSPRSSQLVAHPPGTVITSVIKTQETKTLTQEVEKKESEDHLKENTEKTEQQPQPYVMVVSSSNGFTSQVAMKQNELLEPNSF
# How it was run: as §1
# EHF = molecular target: T5, EHF (Homo sapiens, UniProt Q9NZC4 1-300)
# T5 sequence: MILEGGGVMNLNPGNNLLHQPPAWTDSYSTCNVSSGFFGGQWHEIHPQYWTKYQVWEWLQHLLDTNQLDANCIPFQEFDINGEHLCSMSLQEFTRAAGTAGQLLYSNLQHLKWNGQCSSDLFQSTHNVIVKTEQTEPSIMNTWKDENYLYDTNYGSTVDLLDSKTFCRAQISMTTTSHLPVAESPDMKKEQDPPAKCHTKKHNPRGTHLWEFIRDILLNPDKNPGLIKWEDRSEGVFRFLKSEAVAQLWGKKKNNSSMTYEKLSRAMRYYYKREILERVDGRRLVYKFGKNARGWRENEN
# How it was run: as §1
# SPI1 = SPI1 (Homo sapiens, UniProt P17947 1-270)
# How it was run: as §1
# SPIB = SPIB (Homo sapiens, UniProt Q01892 1-262)
# Chain of SPIB (Q01892 whole entry): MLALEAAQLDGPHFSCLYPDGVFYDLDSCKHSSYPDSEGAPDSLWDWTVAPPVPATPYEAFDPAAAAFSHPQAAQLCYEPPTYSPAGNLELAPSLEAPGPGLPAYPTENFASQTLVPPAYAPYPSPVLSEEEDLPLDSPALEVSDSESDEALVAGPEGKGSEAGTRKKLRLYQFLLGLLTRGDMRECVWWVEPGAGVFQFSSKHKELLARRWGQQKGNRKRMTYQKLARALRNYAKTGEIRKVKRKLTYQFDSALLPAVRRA
# How it was run: as §1
# ELK3 = molecular target: T6, ELK3 (Homo sapiens, UniProt P41970 1-407)
# T6 sequence: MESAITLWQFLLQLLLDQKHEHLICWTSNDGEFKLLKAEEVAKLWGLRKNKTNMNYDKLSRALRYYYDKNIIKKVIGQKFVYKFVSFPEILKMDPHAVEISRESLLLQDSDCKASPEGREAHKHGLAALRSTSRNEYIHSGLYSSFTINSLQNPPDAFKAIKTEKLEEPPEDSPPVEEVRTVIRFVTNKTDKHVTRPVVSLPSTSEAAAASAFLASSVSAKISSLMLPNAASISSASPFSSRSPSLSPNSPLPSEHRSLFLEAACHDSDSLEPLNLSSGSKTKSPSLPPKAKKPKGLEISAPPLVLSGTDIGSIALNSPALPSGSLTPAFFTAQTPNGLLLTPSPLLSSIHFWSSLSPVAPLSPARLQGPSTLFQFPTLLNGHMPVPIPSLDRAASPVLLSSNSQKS
# How it was run: as §1
# FEV = molecular target: T7, FEV (Homo sapiens, UniProt Q99581 1-238)
# T7 sequence: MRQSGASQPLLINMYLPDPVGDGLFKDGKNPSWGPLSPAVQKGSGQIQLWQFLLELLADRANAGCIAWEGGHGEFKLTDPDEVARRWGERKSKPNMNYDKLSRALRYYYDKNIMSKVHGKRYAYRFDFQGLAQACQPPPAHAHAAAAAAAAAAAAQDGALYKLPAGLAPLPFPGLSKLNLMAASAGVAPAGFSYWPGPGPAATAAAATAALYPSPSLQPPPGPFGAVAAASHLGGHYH
# How it was run: as §1
# ETV5 = ETV5 (Homo sapiens, UniProt P41161 1-510)
# Chain of ETV5 (P41161 whole entry): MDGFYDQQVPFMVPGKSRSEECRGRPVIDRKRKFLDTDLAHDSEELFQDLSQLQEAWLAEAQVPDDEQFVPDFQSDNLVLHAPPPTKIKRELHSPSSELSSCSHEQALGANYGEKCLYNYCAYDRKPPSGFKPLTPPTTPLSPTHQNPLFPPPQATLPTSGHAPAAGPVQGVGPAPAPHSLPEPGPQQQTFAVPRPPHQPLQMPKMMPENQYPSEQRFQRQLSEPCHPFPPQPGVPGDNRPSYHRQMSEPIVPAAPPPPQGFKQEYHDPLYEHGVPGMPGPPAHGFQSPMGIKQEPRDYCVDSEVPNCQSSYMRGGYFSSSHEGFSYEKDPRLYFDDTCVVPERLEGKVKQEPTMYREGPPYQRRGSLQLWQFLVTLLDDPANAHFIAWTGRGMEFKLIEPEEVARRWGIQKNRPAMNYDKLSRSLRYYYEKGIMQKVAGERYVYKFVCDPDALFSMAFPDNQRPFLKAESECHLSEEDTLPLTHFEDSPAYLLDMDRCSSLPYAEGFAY
# How it was run: as §1
# SPIC = molecular target: T8, SPIC (Homo sapiens, UniProt Q8N5J4 1-248)
# T8 sequence: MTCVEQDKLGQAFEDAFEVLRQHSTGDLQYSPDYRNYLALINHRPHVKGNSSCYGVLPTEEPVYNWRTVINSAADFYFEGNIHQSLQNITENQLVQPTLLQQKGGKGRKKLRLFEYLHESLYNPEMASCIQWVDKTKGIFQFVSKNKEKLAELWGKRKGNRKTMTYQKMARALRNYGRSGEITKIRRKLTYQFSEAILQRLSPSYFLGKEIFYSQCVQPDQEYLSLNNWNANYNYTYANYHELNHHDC
# How it was run: as §1
# ELF4 = ELF4 (Homo sapiens, UniProt Q99607 1-663)
# Chain of ELF4 (Q99607 whole entry): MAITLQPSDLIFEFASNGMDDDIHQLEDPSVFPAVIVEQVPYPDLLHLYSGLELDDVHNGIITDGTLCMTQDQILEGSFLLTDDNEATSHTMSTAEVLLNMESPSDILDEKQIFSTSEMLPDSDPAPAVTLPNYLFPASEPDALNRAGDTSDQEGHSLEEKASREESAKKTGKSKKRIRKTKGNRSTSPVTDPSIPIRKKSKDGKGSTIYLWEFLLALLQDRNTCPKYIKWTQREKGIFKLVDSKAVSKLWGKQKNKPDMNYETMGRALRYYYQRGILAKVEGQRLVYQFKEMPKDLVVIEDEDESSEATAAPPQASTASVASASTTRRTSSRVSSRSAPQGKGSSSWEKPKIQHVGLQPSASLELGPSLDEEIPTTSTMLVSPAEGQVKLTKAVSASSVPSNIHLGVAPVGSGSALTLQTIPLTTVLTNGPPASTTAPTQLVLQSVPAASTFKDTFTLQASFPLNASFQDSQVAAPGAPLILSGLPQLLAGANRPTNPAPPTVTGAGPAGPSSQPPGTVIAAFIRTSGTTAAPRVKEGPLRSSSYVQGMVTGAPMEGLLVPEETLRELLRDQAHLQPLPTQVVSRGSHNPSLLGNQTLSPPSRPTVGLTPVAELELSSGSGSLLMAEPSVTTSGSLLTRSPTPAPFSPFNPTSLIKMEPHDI
# How it was run: as §1
# ELK4 = molecular target: T9, ELK4 (Homo sapiens, UniProt P28324-2 1-405)
# T9 sequence: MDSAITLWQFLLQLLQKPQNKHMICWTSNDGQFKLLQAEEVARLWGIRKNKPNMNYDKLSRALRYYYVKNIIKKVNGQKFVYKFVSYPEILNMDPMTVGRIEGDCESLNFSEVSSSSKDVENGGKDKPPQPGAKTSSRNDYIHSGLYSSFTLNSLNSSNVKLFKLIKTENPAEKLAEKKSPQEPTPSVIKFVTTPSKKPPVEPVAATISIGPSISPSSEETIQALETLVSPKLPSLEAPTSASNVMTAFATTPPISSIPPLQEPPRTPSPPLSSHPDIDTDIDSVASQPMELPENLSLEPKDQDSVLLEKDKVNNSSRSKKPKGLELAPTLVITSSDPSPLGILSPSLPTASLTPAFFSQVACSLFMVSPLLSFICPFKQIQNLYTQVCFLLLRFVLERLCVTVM
# How it was run: as §1
# ETV2 = molecular target: T10, ETV2 (Homo sapiens, UniProt O00321 1-342)
# T10 sequence: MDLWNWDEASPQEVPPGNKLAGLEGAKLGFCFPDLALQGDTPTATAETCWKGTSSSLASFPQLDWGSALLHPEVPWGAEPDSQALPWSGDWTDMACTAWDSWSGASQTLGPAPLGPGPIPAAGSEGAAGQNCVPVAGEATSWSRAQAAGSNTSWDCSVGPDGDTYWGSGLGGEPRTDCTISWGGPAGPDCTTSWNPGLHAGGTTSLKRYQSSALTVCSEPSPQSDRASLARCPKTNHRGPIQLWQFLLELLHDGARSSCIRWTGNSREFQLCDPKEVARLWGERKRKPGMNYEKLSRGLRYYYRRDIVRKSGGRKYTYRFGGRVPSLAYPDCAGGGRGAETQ
# How it was run: as §1
# ELF3 = molecular target: T11, ELF3 (Homo sapiens, UniProt P78545 1-371)
# T11 sequence: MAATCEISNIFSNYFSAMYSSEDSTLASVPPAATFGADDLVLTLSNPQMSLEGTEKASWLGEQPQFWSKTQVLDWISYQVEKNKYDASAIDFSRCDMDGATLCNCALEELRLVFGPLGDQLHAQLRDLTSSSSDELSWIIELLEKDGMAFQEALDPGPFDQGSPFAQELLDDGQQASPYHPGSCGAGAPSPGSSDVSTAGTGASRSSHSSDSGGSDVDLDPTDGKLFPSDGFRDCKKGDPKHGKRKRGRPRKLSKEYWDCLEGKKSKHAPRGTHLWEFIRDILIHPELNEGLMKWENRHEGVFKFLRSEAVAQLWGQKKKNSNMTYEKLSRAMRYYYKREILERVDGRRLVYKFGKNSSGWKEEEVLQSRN
# How it was run: as §1
# ETV1 = ETV1 (Homo sapiens, UniProt P50549 1-477)
# Chain of ETV1 (P50549 whole entry): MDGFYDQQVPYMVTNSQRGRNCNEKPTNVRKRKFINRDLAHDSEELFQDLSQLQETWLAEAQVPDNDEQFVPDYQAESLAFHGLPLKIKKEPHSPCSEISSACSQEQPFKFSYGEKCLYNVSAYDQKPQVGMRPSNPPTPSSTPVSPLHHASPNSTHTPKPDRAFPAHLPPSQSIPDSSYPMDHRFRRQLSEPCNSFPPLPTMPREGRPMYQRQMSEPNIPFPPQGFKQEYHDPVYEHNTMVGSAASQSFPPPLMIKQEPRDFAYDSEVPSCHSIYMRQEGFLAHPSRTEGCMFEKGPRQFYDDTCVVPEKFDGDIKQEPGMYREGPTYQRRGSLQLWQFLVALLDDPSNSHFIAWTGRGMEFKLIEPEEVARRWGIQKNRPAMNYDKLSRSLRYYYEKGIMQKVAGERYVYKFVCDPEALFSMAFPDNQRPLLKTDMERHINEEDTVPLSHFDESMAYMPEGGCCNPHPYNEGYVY
# How it was run: as §1
sequence,measurement,setting,value
CACACT,binding signal,FLI1,"1.18 fold enrichment (6-mer frequency, TF over GST control)"
same,binding signal,ELK1,"1.11 fold enrichment (6-mer frequency, TF over GST control)"
same,binding signal,GABPA,"1.17 fold enrichment (6-mer frequency, TF over GST control)"
same,binding signal,ERG,"1.18 fold enrichment (6-mer frequency, TF over GST control)"
same,binding signal,ELF1,"1.21 fold enrichment (6-mer frequency, TF over GST control)"
same,binding signal,EHF,"1.2 fold enrichment (6-mer frequency, TF over GST control)"
same,binding signal,SPI1,"1.16 fold enrichment (6-mer frequency, TF over GST control)"
same,binding signal,SPIB,"1.14 fold enrichment (6-mer frequency, TF over GST control)"
same,binding signal,ELK3,"1.24 fold enrichment (6-mer frequency, TF over GST control)"
same,binding signal,FEV,"1.21 fold enrichment (6-mer frequency, TF over GST control)"
same,binding signal,ETV5,"1.23 fold enrichment (6-mer frequency, TF over GST control)"
same,binding signal,SPIC,"1.13 fold enrichment (6-mer frequency, TF over GST control)"
same,binding signal,ELF4,"1.23 fold enrichment (6-mer frequency, TF over GST control)"
same,binding signal,ELK4,"1.13 fold enrichment (6-mer frequency, TF over GST control)"
same,binding signal,ETV2,"1.14 fold enrichment (6-mer frequency, TF over GST control)"
same,binding signal,ELF3,"1.21 fold enrichment (6-mer frequency, TF over GST control)"
same,binding signal,ETV1,"1.14 fold enrichment (6-mer frequency, TF over GST control)"
